Test results taken from PubChem BioAssay AID449762 (Southern Research Specialized Biocontainment Screening …, 2010).
The campaign covered roughly 330,000 compounds. About 1,900 (0.58%) were called active. Roughly 4% stayed inconclusive and do not appear here. Rule as the data show it: inconclusive = inhibition above about 70% without an active follow-up result; inactive = below that. The list is a sample of the results. Results with a measured potency or affinity are listed apart.

Test: M. tuberculosis growth inhibition, HTS (AID 449762);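 also: bacterial growth assessed after seven days of incubation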
Details: M. tuberculosis H37Rv growth inhibition, 7H9 media; at 25 µM; hits give high values

Compound	inhibition
CC(Oc1ccc2c3c(c(=O)oc2c1)CCC3)C(=O)NC1CCN(Cc2ccccc2)CC1 (centres undefined)	5.54% (inactive)
O=C(NCc1ccccc1Cl)c1ccc(S(=O)(=O)Nc2cccc(C(F)(F)F)c2)cc1	-11.7% (inactive)
S=C(NCc1cccnc1)Nc1ccc(Oc2ccccc2)cc1	4.52% (inactive)
c1ccc(-c2nc(N3CCCCC3)nc3ccccc23)cc1	36.9% (inactive)
Clc1ccc(-c2nc(N3CCCCC3)nc3ccccc23)cc1	8.31% (inactive)
COc1cc(OC)cc(C(=O)Nc2cccc(-c3ccc(N4CCOCC4)nn3)c2)c1	-3.98% (inactive)
COc1ccc(C(=O)NNC(=O)c2ccc(S(=O)(=O)N3CCOCC3)cc2)cc1	0.01% (inactive)
CCCN1C(=O)C2(SC(NC(C)=O)=NN2C(C)=O)c2cc(C)ccc21 (centres undefined)	-6.76% (inactive)
COc1cc(F)ccc1S(=O)(=O)N1CCN(C23CC4CC(CC(C4)C2)C3)CC1	9.71% (inactive)
COc1ccc(OC)c(S(=O)(=O)N2CCN(C34CC5CC(CC(C5)C3)C4)CC2)c1	2.72% (inactive)
Oc1[nH]c2ccc(Br)cc2c1N=NC(=S)N1CCOCC1	7.05% (inactive)
NC(=S)N=Nc1c(O)[nH]c2ccccc12	-9.66% (inactive)
CCCc1cc(C(=O)Nc2ccc(C(C)=O)cc2)no1	29.9% (inactive)
CCc1ccc(NC(=O)c2cc(CC(C)C)on2)cc1	4.83% (inactive)
CCOc1ccc(C(=S)N2CCN(C)CC2)cc1	-1.09% (inactive)
CCc1nc(C)cn1S(=O)(=O)c1cc(Cl)c(OC)cc1Cl	-6.76% (inactive)
CCN(CC)C(=O)c1ccc2c(c1)N(Cc1ccccc1)C(=O)CS2=O (centres undefined)	0.11% (inactive)
Cc1ccc(C(=O)Nc2cccc(C(F)(F)F)c2)cc1NC(=O)c1nccn1C	-2.57% (inactive)
CC(=O)c1ccccc1NC(=O)COC(=O)CCC1CCCC1	9.67% (inactive)
CC(C)/C=C1\CC/C(=C\c2cccnc2)C1=O	11% (inactive)

Compound	inhibition
O=C1/C(=C/c2cccnc2)CC/C1=C\c1cccnc1	-0.97% (inactive)
COc1cc(/C=C/C(=O)OC(C)C(=O)Nc2ccc(Cl)cn2)ccc1OC(F)F (centres undefined)	28.3% (inactive)
COc1ccc(Nc2nc(Cl)nc(NCc3ccco3)n2)c(OC)c1	-5.12% (inactive)
Cc1noc(NS(=O)(=O)c2ccc(NC(=O)/C=C/c3ccc(C(C)C)cc3)cc2)c1C	-12.3% (inactive)
CC(C)N1C(=O)S/C(=C\c2ccc(-c3ccc(Cl)c(C(=O)O)c3)o2)C1=O	4.73% (inactive)
CCN(CC)c1ccc(C=C2C(=O)N(C)C(=S)N(C)C2=O)o1	1.5% (inactive)
NC(=O)CN1CCCC1c1ccc2c(c1)OCCO2 (centres undefined)	-1.31% (inactive)
CC(=O)c1ccc(OCC(=O)N2CCCC2c2ccc3c(c2)OCCCO3)cc1 (centres undefined)	-12.4% (inactive)
CCc1nnc(NC(=O)CN2CCN(Cc3cccc(F)c3)CC2)s1	13.7% (inactive)
COc1ccc(NS(=O)(=O)c2cccc(C(=O)NCc3ccccn3)c2)cc1	-5.64% (inactive)
O=C(CCn1cnnn1)Nc1ccc(Cl)cc1Cl	-5.53% (inactive)
O=C(CN1CCCCC1)Nc1nnc(-c2ccccc2)s1	5.25% (inactive)
O=C(CN1CCCC1)Nc1ccc([N+](=O)[O-])cc1	4.32% (inactive)
O=C(OCC(=O)N1CCCC1)c1ccc(Cl)c([N+](=O)[O-])c1	-6.77% (inactive)
COc1ccccc1N1CCN(c2ccc(Cl)nn2)CC1	0.36% (inactive)
COc1ccccc1N1CCN(c2ccc3ccccc3n2)CC1	1.84% (inactive)
CCCNC(=O)NC(=O)COC(=O)c1cccc(NS(=O)(=O)c2ccc(F)c(F)c2)c1	5.38% (inactive)
CC1(C2CC2)NC(=O)N(CC(=O)N2CCN(c3ccccc3)CC2)C1=O (centres undefined)	-0.6% (inactive)
Nc1nc(-c2ccco2)nn1C(=O)CCc1ccccc1	6.17% (inactive)
CC(=O)c1ccc(NC(=O)C2=CC(c3cccs3)=NS(=O)(=O)N2C)cc1	2.16% (inactive)

Compound	inhibition
O=c1[nH]c(Nc2ccc(F)cc2)cc2ccccc12	-14.1% (inactive)
NS(=O)(=O)c1ccc(NC2=CC(=O)C(=O)c3ccccc32)cc1	11.2% (inactive)
CC(=O)Nc1ccc(NC2=CC(=O)c3ccccc3C2=O)cc1	3.89% (inactive)
O=c1[nH]c(Nc2ccccc2)cc2ccccc12	0.07% (inactive)
COC(=O)CN(c1ccc(C)cc1)S(=O)(=O)c1c(C)[nH]c(=O)[nH]c1=O	-6.71% (inactive)
C=CCSc1nnc(NC(=O)c2ccc(N3CCCC3=O)cc2)s1	-1.46% (inactive)
C=CC[C@H](CC(=O)NCCO)C(=O)NC[C@@H](OC(=O)[C@@H](CC=C)CC(=O)OC(C)(C)C)c1ccccc1	-4.9% (inactive)
Cc1cc(N2CCN(c3ccc([N+](=O)[O-])c4cccnc34)CC2)c2ccccc2n1	-7.93% (inactive)
Cc1ccc(S(=O)(=O)N2CCN(c3ccc(C(F)(F)F)cc3[N+](=O)[O-])CC2)cc1	16% (inactive)
CCC1(CC)C(=O)N(Cc2ccccc2)C(=O)N(Cc2ccccc2)C1=O	-1.75% (inactive)
CCN(c1ccccc1)S(=O)(=O)c1ccc(OC)c(NC(=O)Cc2ccccc2OC)c1	-3.76% (inactive)
CCN(CCNC(=O)C1CC(=O)N(CCc2ccccc2)C1)c1ccccc1 (centres undefined)	-5.61% (inactive)
COc1cccc(/C=N/NC(=S)NC2CC3CC2C2C=CCC32)c1O (centres undefined)	-6.6% (inactive)
CCOc1ccc(/C=N/NC(=S)NC2CC3CC2C2C=CCC32)cc1 (centres undefined)	7.16% (inactive)
CC1CCCCC12NC(=O)N(CC(=O)NNC(=O)c1ccc(Br)cc1)C2=O (centres undefined)	1.45% (inactive)
CCSc1nnc(NC(=O)CSC2=NN3CCCC(=O)N=C3S2)s1	2.54% (inactive)
CN(c1cccc(NC(=O)Cc2ccccc2)c1)S(C)(=O)=O	5.18% (inactive)
O=C(NC(C(=O)N/N=C/c1ccccc1)c1n[nH]c(=O)c2ccccc12)c1ccccc1 (centres undefined)	2.9% (inactive)
O=C(NC(C(=O)N/N=C/c1ccncc1)c1n[nH]c(=O)c2ccccc12)c1ccccc1 (centres undefined)	2.1% (inactive)
